# Calls of active or inactive are those of the source.
# Assays:
# [1] = tested on: Plasmodium falciparum Sir2 (PF13_0152, Sir2A); assay: Plasmodium falciparum Sir2A binding compounds – biochemical, small-molecule microarray, 635 nm fluorescence, primary screen (AID 1098); conditions: fluorescence 635 nm, higher = more signal;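 further: score merges spot fluorescence intensity with its signal-to-noise ratio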
# [2] = probe aDKK1 binding to arrayed compounds – biochemical, biotinylated probe, 635/667 nm fluorescence, primary screen (AID 1099); conditions: small-molecule microarray, higher = more signal;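 further: score merges 667nm spot fluorescence with signal to noise across triplicate slides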
# [3] = probe aCHRDL2 binding to arrayed compounds – biochemical, biotinylated probe, 635/667 nm fluorescence, primary screen (AID 1100); conditions: small-molecule microarray, higher = more signal
# [4] = change in splice reporter luminescence, either direction, cell-based, HEK293, spliceosome inhibition project, primary screen (AID 1101); conditions: HEK293 splicing luciferase reporter, 24 h, higher = more signal, called active from +8 up or from −8 down;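 further: HEK293 cells carrying a splicing-competent luciferase reporter gene; test concentration not given here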
# [5] = molecular target: Fibroblast growth factor 10 (Homo sapiens) (UniProt O15520); assay: compounds binding fibroblast growth factor 10 – biochemical, small-molecule microarray, 635 nm fluorescence, primary screen (AID 1102); conditions: FGF10 binding, fluorescence 635 nm, higher = more signal
# Fibroblast growth factor 10 (Homo sapiens), sequence (O15520 whole entry, looked up): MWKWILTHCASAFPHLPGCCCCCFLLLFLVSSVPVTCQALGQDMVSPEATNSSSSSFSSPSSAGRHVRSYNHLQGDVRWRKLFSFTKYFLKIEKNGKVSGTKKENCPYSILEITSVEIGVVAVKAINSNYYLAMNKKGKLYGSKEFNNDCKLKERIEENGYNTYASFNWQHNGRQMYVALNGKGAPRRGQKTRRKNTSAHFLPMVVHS
# [6] = tested on: glycogen synthase kinase-3 (GSK3A per assay name; protocol says GSK3B); assay: compounds binding glycogen synthase kinase-3 – biochemical, small-molecule microarray, 635 nm fluorescence, GSK3A, primary screen (AID 1103); conditions: fluorescence 635 nm, higher = more signal; further: the record names both GSK3A and GSK3B
# [7] = molecular target: Epidermal growth factor receptor (Homo sapiens) (UniProt P00533); assay: compounds binding epidermal growth factor receptor – biochemical, small-molecule microarray, 635 nm fluorescence, primary screen (AID 1104); conditions: EGFR binding, higher = more signal;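 further: score merges 667 nm emission intensity with spot signal to noise over triplicate slides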
# Epidermal growth factor receptor (Homo sapiens), sequence (P00533 whole entry, looked up): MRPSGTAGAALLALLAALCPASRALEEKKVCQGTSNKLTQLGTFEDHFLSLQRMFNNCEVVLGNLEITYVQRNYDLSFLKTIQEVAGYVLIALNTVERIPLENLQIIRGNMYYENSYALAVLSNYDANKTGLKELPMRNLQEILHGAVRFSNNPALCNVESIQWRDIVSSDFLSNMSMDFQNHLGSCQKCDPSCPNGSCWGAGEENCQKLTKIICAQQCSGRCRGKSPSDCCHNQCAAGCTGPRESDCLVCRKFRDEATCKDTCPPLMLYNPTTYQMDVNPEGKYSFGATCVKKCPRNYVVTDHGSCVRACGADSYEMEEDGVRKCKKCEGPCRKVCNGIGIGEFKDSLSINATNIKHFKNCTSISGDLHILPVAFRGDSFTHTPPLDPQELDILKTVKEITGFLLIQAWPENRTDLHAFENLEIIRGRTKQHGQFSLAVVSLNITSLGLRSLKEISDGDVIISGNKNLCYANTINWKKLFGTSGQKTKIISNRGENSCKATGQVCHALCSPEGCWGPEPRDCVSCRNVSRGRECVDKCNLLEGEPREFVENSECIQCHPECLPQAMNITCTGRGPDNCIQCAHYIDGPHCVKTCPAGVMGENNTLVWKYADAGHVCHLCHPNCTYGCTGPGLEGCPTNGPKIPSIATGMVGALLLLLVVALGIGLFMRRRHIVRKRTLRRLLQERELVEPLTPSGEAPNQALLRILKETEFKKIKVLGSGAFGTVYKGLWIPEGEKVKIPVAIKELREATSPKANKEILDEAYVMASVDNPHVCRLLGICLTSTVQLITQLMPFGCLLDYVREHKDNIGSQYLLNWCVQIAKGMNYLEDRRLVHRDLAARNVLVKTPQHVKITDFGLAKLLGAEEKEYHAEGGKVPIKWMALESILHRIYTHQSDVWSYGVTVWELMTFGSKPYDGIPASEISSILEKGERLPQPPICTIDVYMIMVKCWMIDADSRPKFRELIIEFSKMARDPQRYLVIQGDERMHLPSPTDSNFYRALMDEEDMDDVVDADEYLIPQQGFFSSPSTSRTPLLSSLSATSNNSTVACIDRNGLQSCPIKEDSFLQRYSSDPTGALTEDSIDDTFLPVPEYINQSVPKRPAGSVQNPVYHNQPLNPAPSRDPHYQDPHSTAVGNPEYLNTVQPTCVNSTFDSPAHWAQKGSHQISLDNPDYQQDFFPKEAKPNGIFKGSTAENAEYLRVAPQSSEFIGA
# [8] = molecular target: Follistatin-related protein 3 (Homo sapiens) (UniProt O95633); assay: compounds binding follistatin-related protein 3 – biochemical, small-molecule microarray, 635 nm fluorescence, primary screen (AID 1105); conditions: FSTL3 binding, higher = more signal;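 further: score merges emission near 667 nm and signal to noise per printed spot across three slides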
# Follistatin-related protein 3 (Homo sapiens), sequence (O95633 whole entry, looked up): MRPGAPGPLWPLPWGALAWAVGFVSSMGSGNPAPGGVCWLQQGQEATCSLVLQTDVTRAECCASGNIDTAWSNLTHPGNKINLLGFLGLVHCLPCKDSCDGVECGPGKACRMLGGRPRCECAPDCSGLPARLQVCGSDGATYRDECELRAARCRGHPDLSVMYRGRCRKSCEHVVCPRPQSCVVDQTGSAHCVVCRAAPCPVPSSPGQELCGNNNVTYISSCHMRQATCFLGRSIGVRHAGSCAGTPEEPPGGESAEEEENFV
# [9] = molecular target: Dickkopf-related protein 1 (Homo sapiens) (UniProt O94907); assay: small molecules binding DKK1 protein – biochemical, small-molecule microarray, 635 nm fluorescence scan, primary screen (AID 1106); conditions: higher = more signal;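 further: score merges emission near 667 nm with signal to noise over three replicate slides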
# Dickkopf-related protein 1 (Homo sapiens), sequence (O94907 whole entry, looked up): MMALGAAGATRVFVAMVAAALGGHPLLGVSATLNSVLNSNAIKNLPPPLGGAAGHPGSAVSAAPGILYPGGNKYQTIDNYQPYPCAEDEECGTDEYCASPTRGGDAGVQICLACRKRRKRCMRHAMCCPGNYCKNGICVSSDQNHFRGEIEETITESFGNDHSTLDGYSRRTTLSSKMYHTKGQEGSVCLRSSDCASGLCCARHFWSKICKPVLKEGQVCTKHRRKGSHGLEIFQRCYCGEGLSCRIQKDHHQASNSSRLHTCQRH
# [10] = tested on: Inhibin beta A chain (activin A); assay: small molecules binding activin A – biochemical, small-molecule microarray, 635 nm fluorescence scan, primary screen (AID 1107); conditions: INHBA, higher = more signal;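 further: mouse activin A protein probed at 4.33 µg/mL on printed slides; score merges bound-protein fluorescence near 667 nm with spot signal-to-noise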
# [11] = tested on: Human papillomavirus type 1a protein E7 (residues 44-93); assay: small molecules binding HPV E7 44-93 – biochemical, small-molecule microarray, residues 44-93, 635 nm fluorescence, primary screen (AID 1108); conditions: fluorescence 635 nm, higher = more signal;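 further: E7 fragment applied at 1 µg/mL in TBST for 1 h at 4 C; score combines spot fluorescence with its signal to noise ratio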
# [12] = hepatitis C replication reporter changes, two-sided – Huh7 cells, luciferase reporter, HCV replication inhibitor project, primary screen (AID 1109); conditions: Huh7 HCV replicon luciferase reporter, 48 h; higher = more signal;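 further: huh7 hepatoma cells harbouring a luciferase neomycin HCV replicon reporter; luciferase luminescence as measure of HCV replicon replication; test concentration not given here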
# [13] = molecular target: Left-right determination factor 2 (Homo sapiens) (UniProt O00292); assay: small molecules binding LEFTY2 protein – biochemical, small-molecule microarray, 635 nm fluorescence scan, primary screen (AID 1110); conditions: higher = more signal
# Left-right determination factor 2 (Homo sapiens), sequence (O00292 whole entry, looked up): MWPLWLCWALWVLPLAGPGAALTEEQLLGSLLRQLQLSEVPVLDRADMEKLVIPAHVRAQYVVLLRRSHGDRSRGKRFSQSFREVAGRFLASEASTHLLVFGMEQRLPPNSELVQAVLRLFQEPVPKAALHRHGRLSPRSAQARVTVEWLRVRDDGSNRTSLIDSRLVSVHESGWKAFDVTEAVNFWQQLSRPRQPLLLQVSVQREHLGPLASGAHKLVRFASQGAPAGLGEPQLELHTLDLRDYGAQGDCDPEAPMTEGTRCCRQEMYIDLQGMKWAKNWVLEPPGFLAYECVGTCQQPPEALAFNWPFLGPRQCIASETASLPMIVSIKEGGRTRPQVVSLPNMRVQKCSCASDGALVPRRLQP
# [14] = molecular target: Calmodulin-1 (Homo sapiens) (UniProt P0DP23); assay: small molecules binding calmodulin-1 with EGTA – biochemical, small-molecule microarray, Cy5-labelled CALM1, profiling panel (AID 1111); conditions: Cy5-CALM1 binding fluorescence, higher = more signal;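 further: labelled calmodulin applied in Tris saline Tween buffer holding calcium plus EGTA and DTT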
# [15] = molecular target: Calmodulin-1 (Homo sapiens) (UniProt P0DP23); assay: small molecules binding Ca-loaded calmodulin-1 – biochemical, small-molecule microarray, Cy5-labelled CALM1, plus calcium, artefact control for SMM control-protein annotation, profiling panel (AID 1112); conditions: Cy5-CALM1 binding fluorescence, higher = more signal;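 further: score merges spot fluorescence with signal to noise from triplicate slides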
# [16] = probe aWnt5a binding to arrayed compounds – biochemical, biotinylated probe, 635/667 nm fluorescence, primary screen (AID 1113); conditions: small-molecule microarray, higher = more signal;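 further: score merges 667 nm fluorescence intensity with signal-to-noise per printed feature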
# [17] = probe aShh binding to arrayed compounds – biochemical, biotinylated probe, 635/667 nm fluorescence, primary screen (AID 1114); conditions: small-molecule microarray, higher = more signal;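 further: probe is biotin-labelled aShh protein from a stem cell growth factor screen; measures binding of labelled protein to compounds printed on the slide; score merges feature fluorescence at 667 nm with signal-to-noise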
# [18] = probe aNog binding to arrayed compounds – biochemical, biotinylated probe, 635/667 nm fluorescence, primary screen (AID 1115); conditions: small-molecule microarray, higher = more signal;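 further: probe is biotinylated aNog protein used at 0.15 µg/mL for 1 h at 4 C; z-score combines 667 nm fluorescence of each spot with its signal to noise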
# [19] = molecular target: Torsin-1A-interacting protein 1 (Homo sapiens) (UniProt Q5JTV8); assay: compound microarray binding of lysate hLAP1 – cell lysate, small-molecule microarray, COS7 lysate, 635/667 nm fluorescence, primary screen (AID 1116); conditions: 635 nm fluorescence, higher = more signal
# Torsin-1A-interacting protein 1 (Homo sapiens), sequence (Q5JTV8 whole entry, looked up): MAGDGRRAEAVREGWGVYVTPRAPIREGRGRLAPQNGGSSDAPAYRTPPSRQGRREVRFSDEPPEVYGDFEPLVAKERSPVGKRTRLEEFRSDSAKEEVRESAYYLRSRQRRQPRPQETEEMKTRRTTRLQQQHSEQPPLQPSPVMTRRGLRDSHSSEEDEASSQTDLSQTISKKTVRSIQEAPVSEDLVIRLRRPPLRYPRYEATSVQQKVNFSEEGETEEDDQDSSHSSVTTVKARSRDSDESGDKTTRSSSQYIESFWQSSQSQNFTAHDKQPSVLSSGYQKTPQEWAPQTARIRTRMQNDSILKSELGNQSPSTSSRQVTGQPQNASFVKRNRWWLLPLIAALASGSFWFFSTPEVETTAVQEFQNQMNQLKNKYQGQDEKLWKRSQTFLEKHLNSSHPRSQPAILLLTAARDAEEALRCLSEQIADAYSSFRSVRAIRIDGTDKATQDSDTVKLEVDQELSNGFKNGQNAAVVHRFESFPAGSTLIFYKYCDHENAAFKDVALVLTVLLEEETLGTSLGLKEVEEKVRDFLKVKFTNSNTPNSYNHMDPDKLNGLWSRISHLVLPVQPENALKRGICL
# [20] = molecular target: Alpha-bungarotoxin (Bungarus multicinctus) (UniProt P60615); assay: compounds binding labelled alpha-BTX control protein – biochemical, small-molecule microarray, Alexa647 label, 635/667 nm fluorescence, artefact control for SMM control protein annotation, profiling panel (AID 1117); conditions: alpha-BTX-A647 binding fluorescence, higher = more signal
# Alpha-bungarotoxin (Bungarus multicinctus), sequence (P60615 whole entry, looked up): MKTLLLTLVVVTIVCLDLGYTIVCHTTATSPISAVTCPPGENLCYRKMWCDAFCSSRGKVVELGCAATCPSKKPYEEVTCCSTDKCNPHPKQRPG
SMILES,composite z-score [1],composite z-score [2],composite z-score [3],z-score [4],composite z-score [5],composite z-score [6],composite z-score [7],composite z-score [8],composite z-score [9],composite z-score [10],composite z-score [11],z-score [12],composite z-score [13],composite z-score [14],composite z-score [15],composite z-score [16],composite z-score [17],composite z-score [18],composite z-score [19],composite z-score [20]
C=C(/C(=C/C[C@@H](OC(C)=O)c1cccc(OCCO)c1)c1cc(C(=O)OC)ccc1OC)C(C)C,0.628,0.153,-0.0171,-0.0584 (inactive),0.855,-0.298,-0.122,0.533,-0.35,0.632,0.522,-1.53,0.256,-0.343,-0.563,-0.221,-0.221,-0.223,0.189,0.215
O=C(N1CCCCC1)[C@@]1(CCS(=O)(=O)c2ccccc2)COC(c2ccc(OCCCO)cc2)=N1,1.38,1.12,1.21,1.74 (inactive),0.96,1.02,-0.075,0.348,0.495,1.21,0.517,-0.98,-0.0902,0.695,-0.438,0.0374,-0.0064,-0.489,1.51,0.632
COC1OC[C@]2(C)[C@H]3C4=C(CN2C(=O)OC(C)(C)C)[C@H](C)C(CO)C(CO)C4CC[C@@H]13 (stereo not given in full),0.422,1.39,1.52,2.09 (inactive),0.513,1.18,0.0188,0.823,-0.362,1.17,1.22,-1.3,-0.134,2.62,1.39,-0.0007,0.605,1.04,2.14,2.39
C=CCC(OC(C)=O)[C@@H]1[C@@H](N(Cc2cc3ccccc3o2)C(=O)c2ccc(-c3ccccc3)cc2)c2cc(OCCCO)ccc2N1C(=O)c1ccc2ccccc2c1 (stereo not given in full),0.187,-0.106,0.285,0.416 (inactive),0.132,0.289,-0.0546,0.674,0.227,1.02,0.143,-1.48,0.0403,0.137,0.185,-0.0398,0.0048,-0.466,0.612,0.264
CCOC(=O)C[C@H]1[C@H](OC(=O)Cc2ccc3c(c2)OCO3)[C@@H](NC(=O)CC(C)C)c2cc(OCCCO)ccc2N1C(=O)Cc1ccc(OC)cc1,-0.25,-0.283,-0.0563,-1.86 (inactive),0.139,0.0308,-0.0638,-0.0495,0.0009,0.26,0.479,-0.948,0.073,-0.221,-0.361,-0.012,-0.138,-0.25,0.466,1.03
O=C1OCCC=C[C@H]2OC34C=CCN(Cn5nnc6ccccc65)C(=O)[C@H]3N(CCCCCCO)C(=O)[C@@H]4C12 (stereo not given in full),1.8,-0.0278,0.337,0.415 (inactive),-0.893,-0.357,-1.23,-0.822,-1.03,-0.157,-0.607,0.333,-1.51,-0.204,0.646,-0.208,-0.179,-0.142,-0.0637,-1.27
C=CCOC(=O)[C@H]1[C@@H]2C(=O)O[C@@H](c3ccccc3)[C@@H](c3ccccc3)N2[C@@H](c2ccc(OCCOC(=O)[C@@H]3C[C@@H]4C(=O)N[C@@H](CCCCN(C)C)C(=O)N4[C@@H]3c3ccc(O)cc3)cc2)[C@]12C(=O)Nc1ccccc12,0.913,0.173,0.0016,-0.311 (inactive),1.03,1.32,0.961,1.43,1.27,-0.471,-0.541,-2.88,1.08,-1.35,-1.07,-0.124,-0.0709,-0.106,1.17,-0.23
CN(C)CCCNC(=O)[C@@]1(c2ccc([N+](=O)[O-])cc2)CC(=O)N(CC23CC4CC(CC(C4)C2)C3)[C@@H]1c1ccc(CO)cc1I,1.59,-0.0761,0.407,-0.854 (inactive),0.879,0.556,0.555,1.34,1.08,0.0974,1.39,-3.54,0.703,0.307,-0.0622,0.0668,0.462,0.192,1.27,1.15
CC(CO)N1C(=O)[C@@H]2[C@H]3C(=O)OCC=C[C@H]3OC23C=CCN(Cc2ccccc2)C(=O)[C@@H]13 (stereo not given in full),0.978,-0.321,0.247,-1.11 (inactive),-0.49,-1.23,-1.18,-0.578,-0.567,0.056,-1.13,-0.254,-0.509,-0.216,-0.324,0.206,-0.211,-0.273,-0.5,-0.221
CCOC(=O)C1=CC[C@@H](c2ccc(OCc3ccccc3)c(OC)c2)N(S(=O)(=O)c2ccc(C)cc2)[C@H]1c1ccc(SC)cc1,1.26,0.842,1.04,0.236 (inactive),1.1,0.587,0.838,1.12,0.174,0.994,1.4,-1.75,0.458,1.23,0.298,0.155,0.0659,1.1,0.746,0.573
CCOC(=O)C[C@H]1[C@H](OC(=O)c2cc3ccccc3oc2=O)[C@@H](NC(=O)c2ccc(-c3ccccc3)cc2)c2cc(OCCCO)ccc2N1C(=O)c1ccccc1,1.17,-0.24,-0.466,-1.38 (inactive),1.02,1.04,0.613,1.05,1.22,0.479,1.4,-0.659,1.16,0.536,-0.15,-0.0203,0.199,0.161,0.959,0.727

# — PubChem BioAssay
